KCNQ2 block = KCNQ2 (rat) channel inhibition; AID 2156; CHO-K1 KCNQ2, FluxOR thallium flux, 20 min; hits give low values; B-score at 10 µM; hit rate 1.1% among 310,000;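 active means fluorescence ratio B-score at most minus 3 library SDs, with starting brightness B-score within 2 library SDs, cut at about -5.5 in these data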
Target sequence (O88943 whole entry, looked up): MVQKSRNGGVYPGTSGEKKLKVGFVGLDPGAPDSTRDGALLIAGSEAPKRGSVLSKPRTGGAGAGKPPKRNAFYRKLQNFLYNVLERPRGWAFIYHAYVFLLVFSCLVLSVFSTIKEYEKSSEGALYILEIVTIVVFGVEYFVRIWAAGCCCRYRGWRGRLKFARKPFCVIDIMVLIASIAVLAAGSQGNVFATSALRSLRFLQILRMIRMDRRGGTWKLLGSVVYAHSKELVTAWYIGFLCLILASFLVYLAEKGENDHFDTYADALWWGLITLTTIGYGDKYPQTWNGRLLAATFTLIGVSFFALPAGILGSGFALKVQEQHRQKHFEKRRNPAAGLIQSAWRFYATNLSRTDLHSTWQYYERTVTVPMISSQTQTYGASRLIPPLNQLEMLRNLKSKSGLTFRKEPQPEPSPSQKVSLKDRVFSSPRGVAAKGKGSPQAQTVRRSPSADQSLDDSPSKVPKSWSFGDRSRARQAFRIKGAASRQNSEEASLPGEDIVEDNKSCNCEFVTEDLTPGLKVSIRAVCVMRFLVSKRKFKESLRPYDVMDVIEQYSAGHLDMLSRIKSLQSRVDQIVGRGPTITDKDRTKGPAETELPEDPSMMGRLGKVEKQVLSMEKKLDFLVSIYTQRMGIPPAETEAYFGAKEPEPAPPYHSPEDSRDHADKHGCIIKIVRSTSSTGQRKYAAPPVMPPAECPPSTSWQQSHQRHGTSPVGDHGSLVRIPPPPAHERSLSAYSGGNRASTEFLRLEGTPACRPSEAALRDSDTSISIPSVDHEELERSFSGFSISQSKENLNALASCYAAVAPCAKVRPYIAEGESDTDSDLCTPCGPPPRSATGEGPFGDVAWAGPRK
KCNQ2 enhance = potentiators of rat KCNQ2 potassium channel; CHO-K1 KCNQ2, FluxOR thallium flux fluorescence; hits give high values; B-score at 10 µM; hit rate 0.54% among 310,000;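 active means fluorescence ratio B-score at least 3 SD of library B-scores, with initial fluorescence B-score within 3 of them, cut at about 5.3 in these data; same plate scores as AID 2156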;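 further: B-score of peak minus minimum over baseline fluorescence ratio after K+ and Tl+ stimulus; positive B-score means potentiation of KCNQ2 with more thallium influx and brighter signal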
KCNQ2 inh conf = rat KCNQ2 channel inhibition, confirmatory screen | KCNQ2-expressing cells, thallium flux; hits give low values | shares compounds with KCNQ2 block | hit rate 57% among 1,000 | activity change, negative = inhibition, % at 10 µM;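 further: 0% = vehicle wells and values are ratio percent relative to vehicle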
KCNQ1 spec = KCNQ2 inhibitor that also affects human KCNQ1 channel. shares compounds with KCNQ2 block. KCNQ1-expressing cells, FluxOR thallium flux fluorescence; hits give low values. activity change, negative = inhibition, % at 10 µM. hit rate 15% among 1,000. AID 493026;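 active means activity change at least 3 SD of negative controls below their mean in both duplicate wells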;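 further: CHO cells stably transfected with KCNQ1 and depolarized by potassium stimulus; peak minus minimum fluorescence over baseline after thallium addition; 0% = vehicle negative control and -100% = blank without thallium stimulus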
CHO parental ctr = activity in parental CHO cells lacking KCNQ2 | hit rate 14% among 1,000 | shares compounds with KCNQ2 block | thallium flux counter-screen; hits give low values | activity change, % at 10 µM | AID 493029;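 further: 0% = vehicle negative controls with stimulus buffer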
KCNQ2 patch conf = blocks rat KCNQ2 current in automated patch clamp; shares compounds with KCNQ2 block; KCNQ2-expressing cells; calls only at 10 µM; hit rate 49% among 550; AID 588531
An asterisk follows results filed as active; i = inactive; . = no result shown; + = active, no number. Only some compounds are listed: those with a hit (about 1.6% of all), similar ones and a draw of the others. Unless noted, how the calls were made is not given here.

SMILES	KCNQ2 block	KCNQ2 enhance	KCNQ2 inh conf	KCNQ1 spec	CHO parental ctr	others
Cc1ccc(C(=O)N2Cc3ccccc3CC2C(=O)O)cc1 (centres undefined)	i	2.28	.	.	.
O=C(CCCCN1CCCCC1)c1ccccc1	i	0.54	.	.	.
O=C(c1cc(-c2ccccc2)nc2ccccc12)N1CCc2ccccc2C1	-7.82*	-7.82	-28.5%*	i	i	KCNQ2 patch conf=+
Clc1ccc(COn2c(-c3ccccc3)nc3ccccc32)cc1	-14.5*	-14.5	i	i	i
O=C(/C=C/c1ccc(Cl)cc1)N(Cc1ccccc1)c1ccccn1	-8.26*	-8.26	-31.0%*	i	i	KCNQ2 patch conf=+
O=C(c1cccc(NC2=NC3CS(=O)(=O)CC3S2)c1)N1CCN(c2ncccn2)CC1 (centres undefined)	i	.	.	.	.
CCc1ccc(S(=O)(=O)/N=C2\C=C(Nc3ccc(C(=O)O)cc3)C(=O)c3ccccc32)cc1	i	3.14	.	.	.
N#C/C(=C\Nc1ccccc1SC(F)(F)F)c1nc(-c2ccc(Cl)cc2)cs1	i	0.02	.	.	.
CN(CC(=O)NCCCc1ccccc1)Cc1ccc(Br)cc1	i	.	.	.	.
O=C(N/N=C\c1ccco1)Nc1cccc(Cl)c1	i	5.95*	.	.	.
COc1ccc(/C=C2/SC(=O)NC2=O)cc1	i	.	.	.	.
Cc1ccc(OCCOC(=O)Nc2ccccc2)cc1	i	1.07	.	.	.
COc1ccc(N2C(C(C)=O)=NN(c3ccccc3)C2c2cccs2)cc1 (centres undefined)	-7.19*	-7.19	-32.5%*	-37.0%*	-25.0%*	KCNQ2 patch conf=i
COc1cc(OC)cc(C(=O)Nn2cc(C(=O)Nc3ccccc3F)c3ccccc3c2=O)c1	-7.14*	-7.14	i	i	i
CC(=O)N1CCN(c2ccccc2NC(=O)COc2cc(C)cc(C)c2)CC1	i	.	.	.	.
CC(C)c1nc(N2CCN(C(=O)c3ccco3)CC2)c2c3c(sc2n1)CCCC3	-8.69*	-8.69	i	i	i
Cc1onc(-c2ccccc2)c1C(=O)OCC(=O)Nc1ccc2c(c1)OCO2	i	.	.	.	.
O=C(NC1CCC(O)CC1)c1cccnc1Sc1ccccc1Cl (centres undefined)	i	0.68	.	.	.
CN(C(=O)c1ccco1)c1nc2c(s1)CCCC2	i	0.34	.	.	.
Cc1cccc(NC(=O)Cn2nnc3sc4c(c3c2=O)CC(C)(C)OC4)c1	i	.	.	.	.
CCc1ccc(Nc2n[n+](-c3ccccc3)c(-c3c(Cl)cccc3Cl)s2)cc1	i	.	.	.	.
COc1ccc(CNC(=O)CN(C(=O)CCC(=O)Nc2ccccn2)c2cccc(C)c2C)cc1	i	.	.	.	.
S=C(N/N=C/c1ccco1)NC1CC2CCC1C2 (centres undefined)	i	.	.	.	.
Cc1nc(N2CCN(C(=O)c3ccco3)CC2)c2c3c(sc2n1)CCC3	i	1.2	.	.	.
CC(=O)NS(=O)(=O)c1ccc(Nc2ccc([N+](=O)[O-])c3nonc23)cc1	i	0.39	.	.	.
SMILES	KCNQ2 block	KCNQ2 enhance	KCNQ2 inh conf	KCNQ1 spec	CHO parental ctr	others
Cc1ccc(CSc2nnc(-c3ccc(NS(=O)(=O)c4ccccc4)cc3)o2)cc1	i	.	.	.	.
COc1ccccc1NC(=O)Nc1nc(CC(=O)NCc2ccc(F)cc2)cs1	i	0.46	.	.	.
CCOC(=O)C(C)Sc1nc(-c2ccco2)cc(C(F)(F)F)c1C#N (centres undefined)	-8.76*	-8.76	-37.0%*	-39.0%*	-37.0%*	KCNQ2 patch conf=i
CCCn1c(NCc2ccccn2)nc2ccccc21	i	1.87	.	.	.
CSc1ccccc1C(=O)N(C)Cc1ccccc1	i	.	.	.	.
CC(OC(=O)c1nc(-c2ccccc2)n(-c2ccccc2)n1)C(=O)Nc1cc(Cl)cc(Cl)c1 (centres undefined)	-6.86*	-6.86	i	i	i
O=C(COc1ccc(Cl)cc1Cl)NCCCCc1ccccc1	-7.79*	-7.79	i	i	i
O=C(COC(=O)CCSc1ccc(Cl)cc1)NCCc1ccccc1	i	.	.	.	.
Cc1ccc(NC2=C(C(=O)c3ccccc3)N(C)S(=O)(=O)c3ccccc32)cc1	-11.9*	-11.9	-27.5%*	i	i	KCNQ2 patch conf=i
CCCc1c(-c2ccc(O)cc2)nn(-c2ccc(O)cc2)c1-c1ccc(O)cc1	-6.58*	-6.58	.	.	.
COc1ccc(-c2ccnc(SCC(=O)c3ccc(OC)c(OC)c3)n2)cc1	i	1.47	.	.	.

Screens from PubChem.
